# Rows were chosen to be rich in hits. Some 22% of all compounds tested hit in one or more screens of this group.
# CYP2C19 inhib: blocks human cytochrome P450 2C19; CYP2C19 Supersomes, luciferin-H EGE luminescence, 30 min; AID 778; hit rate 21% among 96,000; P33261; inhibition, % at 5 µM;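 active means CYP2C19 inhibition above a set limit at 5 µM in the primary screen, cut at about 50% in these data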;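 further: plate controls were negative control wells for no effect and 2.5 mM tranylcypromine positive control for full effect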
# Target sequence (P33261 whole entry, looked up): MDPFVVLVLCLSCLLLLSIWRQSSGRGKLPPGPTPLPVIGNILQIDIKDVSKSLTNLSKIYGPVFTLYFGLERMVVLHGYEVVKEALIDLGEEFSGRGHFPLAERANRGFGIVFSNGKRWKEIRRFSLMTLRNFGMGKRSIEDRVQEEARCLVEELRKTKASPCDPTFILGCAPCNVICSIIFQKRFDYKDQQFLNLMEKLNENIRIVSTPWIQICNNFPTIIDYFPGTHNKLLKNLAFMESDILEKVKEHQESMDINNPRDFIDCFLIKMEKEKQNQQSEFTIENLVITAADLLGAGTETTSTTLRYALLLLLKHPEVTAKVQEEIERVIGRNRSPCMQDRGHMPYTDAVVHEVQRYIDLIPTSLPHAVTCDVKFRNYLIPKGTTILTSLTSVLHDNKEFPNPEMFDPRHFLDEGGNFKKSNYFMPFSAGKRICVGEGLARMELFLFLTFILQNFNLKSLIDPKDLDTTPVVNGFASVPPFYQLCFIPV
# CYP2C9 act: increases human cytochrome P450 2C9 activity. recombinant CYP2C9, luciferin-H conversion, luminescence; active compounds read high; factor 1 = untreated enzyme, 0 = blocked. activation factor at 5 µM. hit rate 1.4% among 96,000. AID 1024;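 active means activation factor of 2 or more for CYP2C9 at a 5 µM dose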;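 further: 0 = sulfaphenazole-blocked wells and 1 = vehicle-only wells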
# CYP2C9 inh: blocks human cytochrome P450 2C9 | P11712 | CYP2C9 Supersomes, luciferin-H conversion, luminescence | inhibition, % at 5 µM | hit rate 20% among 96,000;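 active means blocking of liver enzyme CYP2C9 beyond about 50% at 5 µM, limit read from the data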
# CYP2C19 act: cytochrome P450 2C19 (human) activation; 96,000 tested, under 10 active; recombinant CYP2C19, luciferin-H EGE luminescence; active compounds read high; 0 = fully inhibited enzyme, 1 = untreated enzyme; activation factor at 5 µM; P33261;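 active means activation factor of at least 2 at 5 µM in the primary screen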;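 further: 0 = wells with 2.5 mM tranylcypromine and 1 = vehicle-only wells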
# Measles CPE: protection of cells from measles virus. protection (pct of control), % at 4 µM. Measles virus-infected cells, CPE protection, absorbance. AID 841. hit rate 1.5% among 140,000; in the data active means protection mostly above about 24%, no sharp cut-off; inactive means mostly below about 26%
# An asterisk follows results filed as active; nt = no result given.
SMILES,CYP2C19 inhib,CYP2C9 act,CYP2C9 inh,CYP2C19 act,Measles CPE
CC(=O)Nc1cccc(NC(=O)CSc2ncc(-c3ccc(Cl)cc3)n2Cc2ccco2)c1,48.2,0.6,41.6,0.5,13.4
CCC(C)(NC(=O)Cc1c[nH]c2ccccc12)C(=O)NC1CCCCC1 (stereo not drawn),nt,nt,nt,nt,10.8
O=C(NCc1ccccc1)c1ccccc1CO,nt,nt,nt,nt,17.3
NC(=O)c1c(NC(=O)Cc2cccs2)sc2c1CCC2,43.9,0.4,58.0*,0.6,44.9*
COc1cc(NC(=O)c2cccc3c2C(=O)N(Cc2cccnc2)C3)cc(OC)c1OC,48.2,0.3,68.7*,0.5,7.2
O=C(CCCn1c(SCC(=O)NC2CCCCC2)nc2ccccc2c1=O)NCC1CCCO1 (stereo not drawn),36.3,0.4,64.9*,0.6,6.9
CC1C(c2ccccc2)N(C)C(c2ccccc2)CC1(O)c1ccccc1 (stereo not drawn),65.1*,0.8,23.8,0.3,10.9
Cn1c(C(=O)OCC(=O)NCc2cccs2)cc2sccc21,51.2*,0.3,66.0*,0.5,0.3
CCOC(=O)N1CCN(c2c(N3CCN(c4cc(C)ccc4C)CC3)c(=O)c2=O)CC1,21.5,0.8,16.4,0.8,0.6
Cc1cccc(OCC(=O)Nc2ccccc2-c2ccccc2)c1,nt,nt,nt,nt,11.3
COc1ccc(-c2cc(C(F)(F)F)c3c(=O)n(-c4ccccc4)[nH]c3n2)cc1,-4.9,0.4,62.7*,1,9.5
O=[N+]([O-])c1cc(-c2nnc(Nc3ccccc3)c3ccccc23)ccc1N1CCOCC1,nt,nt,nt,nt,6.3
O=C(Cn1c(-c2ccccc2)noc1=O)Nc1ccc(S(=O)(=O)N2CCOCC2)cc1,22.6,0.3,72.9*,0.8,5.2
O=C(CN1CCOCC1)N/N=C/c1cc2ccccc2nc1Cl,18.6,1,2.9,0.8,3.1
Cc1ccccc1C(=O)N1CCN(c2ccc(NC(=O)c3ccco3)cc2Cl)CC1,42.6,0.6,43.8,0.6,3.8
O=C(Oc1ccc(Cl)c2cccnc12)N1CCCCCC1,nt,nt,nt,nt,3.8
COc1ccc(NC(=S)Nc2ccc(Oc3ccccc3)cc2)cc1,-8.1,1.2,-15.5,1.1,17.6
COc1ccccc1NC(=O)COc1ccc(/C=N/NC(=O)CSCc2ccc(Cl)cc2)cc1,62.7*,0.3,66.4*,0.4,5.1
O=C(CSc1nc(Cc2ccccc2)nc2ccccc12)Nc1ccc2c(c1)OCCO2,4.9,0.8,23.8,1,9.0
CC(Sc1nnc(N)s1)C(=O)Nc1ccc(N2CCOCC2)cc1 (stereo not drawn),-5.1,1.1,-12.0,1.1,30.8
CCCCCSc1nc(N2CCOCC2)c2c(c1C#N)CC(C)(C)OC2,25.1,0.2,82.8*,0.7,11.0
Cc1ccc(S(=O)(=O)N2CCN(S(=O)(=O)c3ccc(C)cc3)C3OCCOC32)cc1 (stereo not drawn),-14.1,1,-1.6,1.1,10.7
O=C(NCCCN1CCC(Cc2ccccc2)CC1)C1CCN(S(=O)(=O)N2CCOCC2)CC1,-6.6,1,-0.8,1.1,22.1
COc1ccc(OC)c(NC(=O)c2nnn(Cc3ccccc3C)c2N)c1,16.4,2.1*,-114.7,0.8,2.3
CCOC(=O)c1ccc(NC(=O)C2CCN(S(=O)(=O)CC)CC2)cc1,18.2,0.9,11.2,0.8,5.7
SMILES,CYP2C19 inhib,CYP2C9 act,CYP2C9 inh,CYP2C19 act,Measles CPE
Cc1ccc(NC(=O)C2(S(=O)(=O)c3ccc(C)cc3)CC2)cc1,36.5,0.5,49.0,0.6,26.9
CCn1c(=O)cc(SCC(=O)Nc2ccc(Cl)cc2)c2ccccc21,-14.9,1.1,-11.8,1.1,14.3
CCOc1ccc(/C(O)=C2/C(=O)C(=O)N(CCCn3ccnc3)C2c2cccs2)cc1Cl (stereo not drawn),19.2,0.3,70.2*,0.8,6.7
Cc1cccc(Oc2ccc(N)cc2)c1,83.8*,0.7,29.1,0.2,36.1
Cc1ccc(S(=O)(=O)N(C)CC(O)Cn2c3ccccc3c3ccccc32)cc1 (stereo not drawn),44.5,0.1,87.5*,0.6,38.8*
O=C(Nc1ccc(N=Nc2ccccc2)cc1)c1ccc(Cl)cc1Cl,-8.2,1.1,-7.3,1.1,30.3
CCOc1ccc(NC(=O)N(C2CCCCC2)C(C)c2ccncc2)cc1 (stereo not drawn),62.8*,0.3,68.4*,0.4,9.8
O=C(NCCCN1CCOCC1)NC12CC3CC(CC(C3)C1)C2,-5.6,1.1,-6.0,1.1,20.5
Cc1cccc(-c2nsc(SCC(=O)Nc3cc(C)on3)n2)c1,8.4,0.7,27.6,0.9,8.5
COc1cccc(C2C3=C(N=C4SCC(=O)N42)c2ccccc2CC3)c1OC (stereo not drawn),87.0*,0.4,60.1*,0.1,16.1
Oc1ccc(/C=N/Nc2nccnc2Cl)cc1,98.1*,0,99.8*,0,7.3
Cc1ccc(NS(=O)(=O)c2ccc(NC(=O)C3CCCO3)cc2)cc1 (stereo not drawn),91.3*,0.1,85.1*,0.1,47.0
COc1ccccc1NC(=O)CCC(=O)Nc1ccccc1OC,7.4,3.1*,-209.5,0.9,2.0

# Screens as filed in PubChem.
